# 697 NFkB inh: inhibitors of the PMA/ionomycin-induced NF-kB reporter in 697 B cells. AID 435022. actives 0.33% (n = 330,000). 697 B-cell NF-kB luciferase reporter, 16 h. inhibition, % at 4 µM; in the data active means inhibition above about 35%
# Shn3 inh set2: Schnurri-3 reporter inhibition in Clone20 osteoblasts | Clone20 osteoblast Shn3 3'UTR firefly luciferase, 24 h | inhibition, % at 12.5 µM | actives 0.52% (n = 360,000);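 active means mean inhibition of at least 75% with every replicate also reaching 75%; inconclusive means mean inhibition at least 75% but some replicate below; inactive means mean inhibition below 75%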;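 further: 0% = median of neutral control wells and 100% = pilot-screen positive control compound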
# Calb FLC: C. albicans growth modulation with fluconazole; C. albicans CaCi-2 (fluconazole-resistant clinical isolate) + fluconazole, Alamar Blue growth, 48 h; AID 1979; actives 0.57% (n = 300,000); growth inhibition, % (concentration not given with the values);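 active means growth inhibition above about 58% in most replicates, limit read from the data, passing the limit was not always enough; inconclusive means exactly half the replicates above a set limit; inactive means most replicates below a set limit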;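 further: all wells also contain fluconazole at 8 µg/ml as a sub-toxic cotreatment; 0% = median of DMSO wells and 100% = median of geldanamycin control wells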
# Beta cell apopt: blocks beta cell apoptosis | INS-1E cytokine-induced death, ATP luminescence, 48 h; percent of positive-control rescue, neutral wells zero | protection from apoptosis, % (no concentration beside the values) | actives 0.8% (n = 300,000) | AID 435005;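 active means Every replicate reaches about 75%, or at least half do and their mean reaches it too, limit read from the data; inconclusive means At least half of replicates reach the limit but their mean does not; inactive means Under half of replicates reach the limit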;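 further: 0% = cytokine-treated negative control wells and 100% = positive control rescue; higher means more ATP so stronger rescue from cytokine killing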
# Jurkat NFkB inh: inhibitors of the PMA/ionomycin-induced NF-kB reporter in Jurkat cells; AID 435003; inhibition, % at 4 µM; actives 0.53% (n = 330,000); PMA/ionomycin-induced NF-kB luciferase reporter, luminescence; in the data active means inhibition above about 50%
# The depositor's hits bear a star; ? = inconclusive; / = no result given. Shown are actives, neighbours in structure and some others; about 2% of the full set was active somewhere.
SMILES,697 NFkB inh,Shn3 inh set2,Calb FLC,Beta cell apopt,Jurkat NFkB inh
COc1ccc(Cl)cc1C(=O)Nc1ccc(NC(C)=O)cc1,3,-19,4,1,-5
COc1ccc(OCC(O)Cn2c(=N)n(Cc3ccccc3)c3ccccc32)cc1 (configuration not stated),-13,77,?,28,27
O=C(c1ccccc1)c1ccc2ccccc2c1,/,-19,/,/,/
COc1ccc(-c2cc(C)no2)cc1S(=O)(=O)N(C)c1ccc(C)c(C)c1,-32,40,52,1,2
CCC(=O)NC(/C=C/c1ccccc1)c1cc([N+](=O)[O-])c2cccnc2c1O (configuration not stated),-56,/,3,77*,1
CC(C)c1ccc(NC(=O)Nc2nc(C(N)CCc3ccccc3)cs2)cc1 (configuration not stated),/,97*,/,/,/
O=C(NC1CCCC1)C(c1ccccn1)N(C(=O)c1csnn1)c1ccc(F)cc1 (configuration not stated),4,-16,-11,-17,-7
NC(=O)CC(NC(=O)c1ccc(Br)cc1)c1ccc(NCc2ccc(F)cc2)c([N+](=O)[O-])c1 (configuration not stated),-4,5,-2,-2,-1
Cc1cccc2cc(CNCC3CCCO3)c(Cl)nc12 (configuration not stated),19,-2,99*,-1,0
CC(C)NC(=O)c1ccccc1NC(=O)/C=C/c1cccc([N+](=O)[O-])c1,3,-1,2,113*,13
CCOC(=O)C1(Cc2cccc(OC)c2)CCN(C/C=C/c2ccccc2)CC1,-11,67,5,8,6
Cn1c(=O)c(C(=O)NCCCc2ccccc2)c(O)c2ccccc21,12,5,2,-7,-3
Cc1ccc(S(=O)(=O)NCCn2nc(C)nc2C)cc1,16,-13,2,-7,-11
NC(N)=NC(N)=Nc1ccc(SC(F)(F)F)cc1,-30,68,13,116*,7
C=C(C)CN(CC)C(=O)CSc1ccc(S(=O)(=O)N2CCN(C)CC2)cn1,-11,-10,/,/,-2
C=C(C)COC(=O)C1CC2OC2CC1C(=O)OCC(=C)C (configuration not stated),/,17,/,/,/
CCCCCCCC/C=C\CCCCCCCC(=O)NCCc1ccc(O)c(O)c1,-80,91*,/,?,22
CCCS(=O)(=O)NC(=O)C1(C)CCN(C(=O)c2ccc(OC)cc2OC)C1 (configuration not stated),/,4,/,/,/
COc1ccccc1NC(=O)CN1CCN(c2ccccc2OC)CC1,2,23,63*,3,10
Cc1ccc(CN(C(=O)c2csnn2)C(C(=O)NC2CCCC2)c2ccccn2)cc1 (configuration not stated),-3,-21,8,1,2
Cc1cccc(C(=O)NC(=S)NNC(=O)Cc2ccccc2)c1,-68,7,95*,10,17
CC(NC(=O)c1ccc2c(c1)C(=O)N(Cc1cccnc1)C2=O)c1ccccc1 (configuration not stated),9,-14,1,-4,-16
Cc1cc(N/N=C2\CC(C)CC(C)(C)C2)nc2ccccc12 (configuration not stated),-4,-8,87*,6,2
COc1ccc(NC(=O)NNC(=O)c2cc3ccccc3cc2O)cc1,15,-99,86*,2,-2
S=C(NN=C(c1ccccc1)c1ccccn1)N(Cc1ccccn1)Cc1ccccn1,/,91*,/,/,/
SMILES,697 NFkB inh,Shn3 inh set2,Calb FLC,Beta cell apopt,Jurkat NFkB inh
COc1cccc2sc(=NC(=O)CS(=O)(=O)c3ccc(F)cc3)n(C)c12,-17,71,21,/,-18
COc1cccc([C@@H]2Oc3ccc(Br)cc3C(=O)[C@H]2OC(=O)NC2CCCC2)c1,-11,/,/,-8,10
O=C(/C=C/c1ccc(O)cc1)c1ccc(NC2=C(N3CCCCC3)C(=O)c3ccccc3C2=O)cc1,26,-15,46,10,11
Cc1ccc(C)c(S(=O)(=O)N2CCCOC2CNC(=O)C(=O)NCc2ccc3c(c2)OCO3)c1 (configuration not stated),-6,-12,-5,-7,6
COc1ccc(/C=N/Nc2cc(C)nc3ccc(Br)cc23)cc1,-7,93*,48,100*,31
O=C(O)C1CCCN1c1nc(-c2ccc(Cl)c(Cl)c2)cc(C(F)(F)F)n1 (configuration not stated),-1,5,/,0,11
Cc1ccc(S(=O)(=O)NCCCNS(=O)(=O)c2ccccc2)cc1,14,12,3,/,9
Cc1cccc(CSC(Nc2ccc(F)cc2)=C(C#N)C#N)c1,-8,54,46,106*,8
CCOc1cc(N2CCOCC2)c(OCC)cc1NC(=O)c1nc2nc(C)cc(C)n2n1,4,7,101*,-4,6
COc1ccc(C(=O)NCc2ccccc2CN2CCCC2)cc1S(=O)(=O)N1CCOCC1,6,-6,/,/,-1
CN1C(=O)/C(=C\C(=O)c2cccs2)c2ccccc21,1,31,97*,/,18
CN(C)c1nc2c(N)ncnc2n1C1OC(CO)C(O)C1O (configuration not stated),/,5,/,/,/
CC(C)c1ccc(NC(=O)Cc2cn(C)c3ccccc23)cc1,7,-14,114*,4,13
CC(=O)NC(c1cccs1)c1cc(F)c2cccnc2c1O (configuration not stated),-24,84,/,91*,38
COc1cc(-c2cc(NC(C)=O)c3ncc(-c4ccc(C(C)=O)cc4)n3c2)cc(OC)c1OC,/,-9,/,/,/
COc1ccc(C(=O)N(C)[C@H]2C[C@H]3c4[nH]c5ccccc5c4CCN3C(=O)[C@H]2CO)cc1,/,-9,/,/,/
CCCCCCCCC(=O)NNC(=O)c1c(O)c2ccccc2n(CC)c1=O,12,-26,94*,-2,-8
COc1ccc(-c2cc(C(=O)Nc3ccc(OC)c(OC)c3)[nH]n2)c(C)c1,/,-9,/,/,/
Cc1cccc(N2CCN(S(=O)(=O)c3ccc4[nH]c(=O)ccc4c3)CC2)c1C,0,25,-2,2,2
O=C1C(Cl)=C(Nc2ccccc2)C(=O)c2ccccc21,/,96*,2,66,/
C=CCNC1=C(Cl)C(=O)c2ccccc2C1=O,-19,5,-18,97*,-13
CCc1ccc(O)c(CNCCNCc2cc(CC)ccc2O)c1,-6,86*,-8,23,31
CC(C)c1nnc(NC(=O)CCS(=O)(=O)c2nc(-c3cccs3)cc(C(F)(F)F)n2)s1,-9,99*,3,-4,-3
COc1ccccc1N=Nc1ccc(O)c2ncccc12,-58,25,97*,20,-47
Cc1ccccc1NC(=S)N/N=C/c1ccc(O)cc1O,-152,-4,5,87*,-37
SMILES,697 NFkB inh,Shn3 inh set2,Calb FLC,Beta cell apopt,Jurkat NFkB inh
CC(C)(C)c1ccc(-c2cn(-c3ccc(Br)cc3)c3[n+]2CCCS3)cc1,/,80,102*,/,/
CC(C)Cn1c(N)c(C(=O)COC(=O)CC23CC4CC(CC(C4)C2)C3)c(=O)n(C)c1=O,-15,87*,2,105*,47
Cc1cccc(OC(=O)c2ccc3c(=O)n4c(nc3c2)CCC4)c1,/,-7,/,/,/
Cc1c(C(=O)Nc2cccc(C(F)(F)F)c2)oc2ccc(S(=O)(=O)N3CCOCC3)cc12,-26,88*,/,/,16
O=C1/C(=N\S(=O)(=O)c2cccs2)C([n+]2cccc(Cc3ccccc3)c2)=C([O-])c2ccccc21,-19,/,9,101*,32
Cc1cc(/C=C2/SC(=S)N(c3ccc([N+](=O)[O-])cc3)C2=O)c(C)n1-c1cccnc1,22,77,44,106*,45
CC(=O)Nc1ccc(NC(=O)C(=O)NCC(c2ccco2)N2CCc3ccccc32)cc1 (configuration not stated),-15,21,-16,/,-13
